# Compound activity from PubChem.
# USP28 block = inhibitors of human USP28 deubiquitinase | Ubiquitin carboxyl-terminal hydrolase 28 (Homo sapiens), Q96RU2 | 3% of 47,000 active | inhibition, % at 25 µM | purified USP28, Ub-rhodamine cleavage fluorescence, 30 min
# USP17 inh = inhibitors of human USP17 deubiquitinase | Ubiquitin carboxyl-terminal hydrolase 17-like protein 5 (Homo sapiens), A8MUK1 | purified USP17, Ub-rhodamine cleavage fluorescence, 3 h | inhibition, % at 50 µM | 6.5% of 47,000 active | AID 1645855, 2021
# USP30 block = inhibitors of human USP30 deubiquitinase. Ubiquitin carboxyl-terminal hydrolase 30 (Homo sapiens), Q70CQ3. inhibition, % at 25 µM. purified USP30, Ub-rhodamine cleavage fluorescence. 5.3% of 47,000 active
# Target sequence (Q70CQ3 whole entry, looked up): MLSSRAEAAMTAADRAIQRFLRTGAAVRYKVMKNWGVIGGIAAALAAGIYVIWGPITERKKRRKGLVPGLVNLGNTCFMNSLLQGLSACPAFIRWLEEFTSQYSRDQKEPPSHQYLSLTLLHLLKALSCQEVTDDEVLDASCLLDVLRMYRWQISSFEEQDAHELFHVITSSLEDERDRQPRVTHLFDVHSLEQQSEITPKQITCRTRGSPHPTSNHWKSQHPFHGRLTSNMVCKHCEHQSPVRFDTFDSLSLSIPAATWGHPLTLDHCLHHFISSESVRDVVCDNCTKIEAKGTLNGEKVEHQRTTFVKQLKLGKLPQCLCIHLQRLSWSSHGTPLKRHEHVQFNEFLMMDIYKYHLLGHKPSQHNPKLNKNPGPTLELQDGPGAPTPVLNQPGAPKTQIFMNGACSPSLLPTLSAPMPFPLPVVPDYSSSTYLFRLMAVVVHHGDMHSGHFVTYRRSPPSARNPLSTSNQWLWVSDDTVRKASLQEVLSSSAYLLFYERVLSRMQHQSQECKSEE
# Hits are given with their value; . = inactive; / = not tested or not shown. An excerpt weighted towards active compounds, which were near 11% of everything screened. No stated cut-off is given here; in the data, active means inhibition above about 30%; inactive means the rest.
SMILES,USP28 block,USP17 inh,USP30 block
COc1cc(NC(=O)Cn2c(=O)[nH]c3ccccc3c2=O)cc(OC)c1,.,52.9,73.3
Cc1c(Cl)ccc2c1NC(=O)[C@]21[C@@H](C(=O)c2ccco2)[C@]2(C(=O)Nc3ccccc32)[C@@H]2CCCN21,.,.,.
O=C(Cc1ccc(Cl)cc1)Nc1nnc(C2CCCO2)s1 (stereo unspecified),.,.,.
COC[C@H]1C[C@@H]2CN(C(=O)NC3CCOCC3)C(C)[C@H]1N2Cc1ccccc1 (stereo partly specified),.,.,.
Cc1cccnc1Nc1ccc(C2CN(Cc3cnc(C(C)C)nc3)CCO2)nc1 (stereo unspecified),.,.,.
COc1cccc(NC(=O)c2ccccc2NC(=O)Cc2ccccc2OC)c1,.,.,.
c1ccc(CCNc2nn3c(-c4ccc5ccccc5c4)cnc3s2)nc1,.,.,.
CCCn1c(=O)c2nscc2n(CC(=O)NCc2ccccc2)c1=O,.,.,.
Cc1cccnc1-n1c(C)c(C)c2c1ncn1nc(-c3ccco3)nc21,.,40,.
COc1ccc(S(=O)(=O)NCCc2nnc3ccc(SCC(=O)Nc4cccc(C(F)(F)F)c4)nn23)cc1,.,.,.
COc1ccccc1OCC(=O)Nc1nc(-c2ccc(Br)o2)ns1,.,.,.
Cc1ccccc1-c1noc(-c2cn(Cc3ccc(NC(=O)Cc4ccccc4)cc3)cn2)n1,37.2,60.2,68.8
CC(C)C1=C[C@@H]2c3c([nH]c(=O)[nH]c3=O)O[C@]2(C)CC1,.,.,.
CC(=O)Nc1ccc([C@H]2OCC(=O)N(C3CCOCC3)[C@@H]2CO)cc1,.,.,51
COc1cccc(CNC(=O)CCc2c(C)c3c(C)nn(-c4ccccc4)c3n(C)c2=O)c1,.,.,.
Cc1nc(Nc2ncc(C)s2)cc(C2CN(C(=O)Cc3ccccc3)CCO2)n1 (stereo unspecified),.,38,55
COc1ccccc1OC(C)C(=O)Nc1ccc2c(c1)NC(=O)CO2 (stereo unspecified),.,.,.
COc1ccccc1OCC(=O)Nc1onc2c1CCCC2,.,.,.
CC1CS(=O)(=O)N(c2ccc(C(=O)NCc3ccc(F)cc3)cc2)C1=O (stereo unspecified),.,.,.
Cc1ccccc1NC(=O)C1CCc2nc(N3CCCCC3)ncc2C1 (stereo unspecified),.,.,.
COc1ccc(NC(=O)Cn2c(=O)n(CCCC(=O)NC3CCCC3)c(=O)c3cc(Cl)ccc32)cc1,.,.,.
Cc1ccc(-c2nc(-c3cccc(-c4ccnn4C)c3)no2)c(C)c1,.,.,.
Cc1ccc(S(=O)(=O)N2CCN=C2N2CCCCC2)cc1,.,.,.
COc1ccc(NC(=O)c2cc3c(C(F)(F)F)nn(C)c3s2)cc1,.,48,.
O=C(CC1C(=O)N(C2CCCC2)c2nc3ccccc3n21)Nc1ccc(F)cc1 (stereo unspecified),.,.,.
SMILES,USP28 block,USP17 inh,USP30 block
CCCn1c(=O)n(CC(=O)c2ccccc2F)c2c(C(N)=O)nc(-c3ccco3)nc21,.,61.9,.
CCCn1cnnc1C1CCCN(Cc2ccc3cc[nH]c3c2)C1 (stereo unspecified),.,.,.
COc1ccc(C2=NC(=O)C(CC(=O)Nc3cccc(Cl)c3Cl)S2)cc1 (stereo unspecified),.,.,.
O=C(Cn1c(=O)c2ccccc2n(CC(=O)Nc2ccc(F)c(Cl)c2)c1=O)NCc1ccco1,39,62,45
O=C(Cn1c(=O)[nH]c2ccccc2c1=O)NC1CCCC1,.,.,.
Cn1cc2c(n1)c(=O)n(Cc1ccc(F)cc1)c(=O)n2CC(=O)NCc1ccco1,.,.,.
O=S1(=O)Cc2cnc(NCC3CC3)nc2[C@H]2CN(Cc3ccccc3F)C[C@H]21,.,.,.
COc1ccccc1NC(=O)c1cc(-c2ccccn2)nc2ccccc12,.,59,.
COc1ccccc1OC(C)C(=O)Nc1ccc2nsnc2c1 (stereo unspecified),.,32,.
SC(COCc1ccccc1)CN1CCN(c2ccccc2)CC1 (stereo unspecified),.,.,44.0
COc1ccc(C(=O)NNC(=O)c2ccc(O)cc2)cc1OC,.,.,.
COc1cccc(-c2cc(C(=O)N3CCN(CCOc4ccc(Cl)cc4)CC3)[nH]n2)c1,.,.,.
COc1ccc(CCN2COc3c(cc(Cl)c4cccnc34)C2)cc1OC,.,93.2,49.2
Cc1ccc(C(=O)N2c3ncnn3C(c3ccccc3)CC2c2ccccc2)cc1 (stereo unspecified),.,.,32.4
COc1ccc(OC[C@@H]2C3CCC(C3)N2S(=O)(=O)N2CCCC2)cc1 (stereo partly specified),.,.,.
CCCCN1CC(C(=O)Nc2ccc(C(=O)Nc3cccc(Br)c3)cc2)CC1=O (stereo unspecified),.,.,.
COc1ccc2nc(N(CCCn3ccnc3)C(=O)c3ccc(Cl)s3)sc2c1,.,42,50
COc1cccc(-c2cc(C(=O)NC3CCCCCC3)[nH]n2)c1,.,.,.
COc1ccc(CCNC(=O)CCCn2c(=O)c3ccccc3n(Cc3ccccc3F)c2=O)cc1OC,.,.,.
O=c1c(-c2nc(C3CC3)no2)cccn1Cc1noc(-c2ccccc2F)n1,.,.,.
CCc1ccc(NC(=O)CSc2nnc(CNC(=O)c3ccco3)o2)cc1,.,.,.
Cc1ccccc1-n1cc(-c2ccccc2)c2c(N3CCOCC3)ncnc21,.,.,.
O=C(Nc1ccccc1)C(C(=O)Nc1ccccc1)c1ccccc1,.,.,31
O=C(Nc1ccc2c(c1)OCCO2)C1CCN(C(=O)c2cc(-c3cccnc3)n[nH]2)CC1,53,.,.
COc1ccc2c(c1)c(=O)c(S(=O)(=O)c1ccccc1)cn2Cc1cccc(C)c1,.,.,32
SMILES,USP28 block,USP17 inh,USP30 block
CCCOc1ccc(C(=O)Nc2ccc(S(=O)(=O)Nc3cc(C)nc(C)n3)cc2)cc1,45,.,.
Cc1ccc(S(=O)(=O)c2nnn3c2nc(N2CCN(c4cc(C)ccc4C)CC2)c2ccccc23)cc1,.,.,30
O=C(c1ccccc1)N1CCC2(CC1)OCCN2S(=O)(=O)c1ccc(F)cc1,.,.,.
Cc1nc(-c2cnccn2)n(CC(=O)Nc2cccc(C#N)c2)c(=O)c1C,.,.,.
COc1ccccc1C(=O)N(Cc1ccccc1F)C1CCS(=O)(=O)C1 (stereo unspecified),.,.,.
COc1ccccc1-c1nc2c3c(C)c(C)n(CCCN(C)C)c3ncn2n1,.,.,.
Cc1cccc(NC(=O)c2ncn3c2CN(C)S(=O)(=O)c2ccccc2-3)c1,.,.,.
COc1cccc(CN2CCC3(CC2)CN(C(C)=O)Cc2ccccc2O3)c1,.,.,.
CCN1[C@H]2CCN(C(=O)c3cccn3C)CC[C@@H]2Oc2ccccc2S1(=O)=O,.,.,.
